Measured values published in PubChem BioAssay AID1159580 (chemical genetic matrix, 2015).
Where “and” joins values, the source holds several entries; their conditions need not be identical. Equal entries are not always repeated. The whole screen tested about 5,500 compounds, of which about 2,000 (36%) were called active. About 18% were inconclusive and are not listed. Rule as the data show it: active = normalized growth mostly below about 0.91 (no sharp cut-off); inconclusive = no clear call, values can overlap the other calls; inactive = mostly above about 0.92. The list shows a part of the results.

Experiment: chemical genetic growth profiling, strain panel (AID 1159580);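 also: tested at 20 µM; growth read once vehicle control cultures reached saturation at 30 °C; 1 = growth at the plate median or of vehicle wells; lower values mean less growth of the strain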
Conditions: S. cerevisiae deletion strains, growth OD

Measured: normalized growth

O=c1c(O)c(-c2ccccc2)oc2ccc3occc3c12
active: locus YAL026C, strain drs2, stronger effect = lower value 0.808 | locus YAL030W, strain snc1, stronger effect = lower value 0.902 | locus YBL061C, strain skt5, stronger effect = lower value 0.811 | locus YBR009C, strain hhf1, stronger effect = lower value 0.627 | locus YBR023C, strain chs3, stronger effect = lower value 0.71 | locus YBR231C, strain swc5, stronger effect = lower value 0.799 | locus YBR279W, strain paf1, stronger effect = lower value 0.796 | locus YCL011C, strain gbp2, stronger effect = lower value 0.814 | locus YCL016C, strain dcc1, stronger effect = lower value 0.766 | locus YCL029C, strain bik1, stronger effect = lower value 0.749 | locus YCL061C, strain MRC1, stronger effect = lower value 0.801 | locus YCL069W, strain vba3, stronger effect = lower value 0.662 | locus YDL035C, strain GPR1, stronger effect = lower value 0.849 | locus YDL040C, strain nat1, stronger effect = lower value 0.93 | locus YDL074C, strain BRE1, stronger effect = lower value 0.671 | locus YDL101C, strain DUN1, stronger effect = lower value 0.858 | locus YDL192W, strain arf1, stronger effect = lower value 0.731 | locus YDR101C, strain arx1, stronger effect = lower value 0.765 | locus YDR137W, strain rgp1, stronger effect = lower value 0.798 | locus YDR159W, strain sac3, stronger effect = lower value 0.742 | locus YDR162C, strain NBP2, stronger effect = lower value 0.782 | locus YDR195W, strain ref2 1.23 [resistant] | locus YDR297W, strain sur2, stronger effect = lower value 0.849 | locus YDR318W, strain mcm21, stronger effect = lower value 0.799 | locus YDR335W, strain msn5, stronger effect = lower value 0.773 | locus YDR388W, stronger effect = lower value 0.847 | locus YDR392W, strain spt3, stronger effect = lower value 0.172 | locus YDR502C, strain sam2, stronger effect = lower value 0.783 | locus YEL003W, strain gim4, stronger effect = lower value 0.814 | locus YEL037C, strain rad23, stronger effect = lower value 0.86 | locus YEL061C, strain CIN8 (second series), stronger effect = lower value 0.71 | locus YER015W, strain faa2, stronger effect = lower value 0.829 | locus YER016W, strain bim1, stronger effect = lower value 0.92 | locus YER110C, stronger effect = lower value 0.767 | locus YER111C, strain swi4, stronger effect = lower value 0.793 | locus YER155C, strain BEM2 (second series), stronger effect = lower value 0.25 | locus YER155C, strain BEM2, stronger effect = lower value 0.807 | locus YER167W, strain BCK2, stronger effect = lower value 0.9 | locus YGL078C, strain dbp3, stronger effect = lower value 0.884 | locus YGL086W, strain mad1, stronger effect = lower value 0.764 | locus YGL173C, strain kem1, stronger effect = lower value 0.833 | locus YGL227W, strain vid30, stronger effect = lower value 0.888 | locus YGL240W, strain doc1, stronger effect = lower value 0.566 | locus YGL248W, strain PDE1, stronger effect = lower value 0.801 | locus YGL253W, strain hxk2, stronger effect = lower value 0.501 | locus YGR135W, strain pre9, stronger effect = lower value 0.713 | locus YGR229C, strain SMI1, stronger effect = lower value 0.416 | locus YGR252W, strain gcn5, stronger effect = lower value 0.593 | locus YHR079C, strain IRE1 (second series), stronger effect = lower value 0.873 | locus YHR094C, strain hxt1, stronger effect = lower value 0.904 | locus YHR142W, strain chs7, stronger effect = lower value 0.367 | locus YHR200W, strain rpn10, stronger effect = lower value 0.798 | locus YIL066C, strain RNR3, stronger effect = lower value 0.833 | locus YIL125W, strain kgd1, stronger effect = lower value 0.886 | locus YIR030C, strain dcg1, stronger effect = lower value 0.794 | locus YJL092W, strain hpr5, stronger effect = lower value 0.879 | locus YJL095W, strain BCK1 (second series), stronger effect = lower value 0.562 | locus YJL129C, strain trk1, stronger effect = lower value 0.852 | locus YJL164C, strain tpk1, stronger effect = lower value 0.781 | locus YJL166W, strain qcr8, stronger effect = lower value 0.74 | locus YJL168C, strain set2, stronger effect = lower value 0.925 | locus YJL187C, strain SWE1 (second series), stronger effect = lower value 0.847 | locus YJR043C, strain POL32, stronger effect = lower value 0.64
0.437 (active) and 0.978 (inactive): locus YJL095W, strain BCK1, stronger effect = lower value
0.72 (active) and 0.968 (inactive): locus YHR030C, strain SLT2, stronger effect = lower value
inactive: locus YAL013W, strain DEP1, stronger effect = lower value 0.925 | locus YAL021C, strain ccr4, stronger effect = lower value 0.987 | locus YBR021W, strain FUR4, stronger effect = lower value 0.889 | locus YBR171W, strain sec66, stronger effect = lower value 0.962 | locus YBR229C, strain ROT2, stronger effect = lower value 0.955 | locus YCR088W, strain abp1, stronger effect = lower value 0.93 | locus YDL005C, strain med2, stronger effect = lower value 0.951 | locus YDL185W, strain tfp1, stronger effect = lower value 0.938 | locus YDR001C, strain nth1, stronger effect = lower value 0.956 | locus YDR069C, strain doa4, stronger effect = lower value 0.941 | locus YDR150W, strain NUM1, stronger effect = lower value 0.954 | locus YDR334W, strain swr1, stronger effect = lower value 0.913 | locus YEL061C, strain CIN8, stronger effect = lower value 0.93 | locus YFR010W, strain ubp6, stronger effect = lower value 0.926 | locus YGL167C, strain pmr1, stronger effect = lower value 0.919 | locus YHR013C, strain ard1, stronger effect = lower value 0.921 | locus YHR027C, strain rpn1, stronger effect = lower value 0.937 | locus YHR079C, strain IRE1, stronger effect = lower value 0.956 | locus YIL073C, strain SPO22, stronger effect = lower value 0.733 | locus YJL115W, strain asf1, stronger effect = lower value 0.943 | locus YJL134W, strain LCB3, stronger effect = lower value 0.956 | locus YJL154C, strain vps35, stronger effect = lower value 0.939 | locus YJR066W, strain TOR1, stronger effect = lower value 0.883
